Source: PubChem BioAssay
Hits are enriched below; roughly 19% of the tested compounds scored in any of these assays.
SW480 rereplic – inducers of DNA re-replication in SW480 colon cancer cells. SW480 DNA re-replication, Hoechst DNA content imaging, 48 h. actives 1.8% (n = 340,000). Potency, µM (titrated, usually from 46.1 µM), usual class: activators. AID 624297; also: nearly all actives have a fitted effect of over 55% in size
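Quantitative HTS format with DMSO vehicle controls; 48 hr drug incubation at 37 C, then 40 min Hoechst staining and scanning imager measurement at 405 nm excitation.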
IL1B secr inh – inhibitors of inflammasome signaling (IL-1 beta secretion). actives 4.7% (n = 360,000). THP-1 LPS/ATP IL-1B secretion, AlphaLISA, 16 h; active compounds read low. AID 743279. activity change, % at 57.5 µM; in the data active = activity change below about -50%; inconclusive = mostly about -30% to -49%
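THP-1 cells pretreated 1 hr with compounds (up to 57.5 uM final), then stimulated with LPS (250 ng/mL final) plus ATP (1.25 mM final); secreted IL-1B measured by AlphaLISA after 16 hr, decreased signal indicating inhibition.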
DT40 TDP1 no CPT – qHTS for Inhibitors of human tyrosyl-DNA phosphodiesterase 1 (TDP1): qHTS in cells in absence of CPT; DT40 Tdp1-/- hTDP1 cells, no CPT, ATP luminescence, 48 h; Potency, µM (doses to about 46.2 µM), hits mostly inhibitors; actives 15% (n = 420,000); also: nearly all actives have a fitted effect of over 55% in size
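Cells were dispensed at 400 per well, compounds added by pin tool, plates incubated ≥48 hr at 37 °C, then CellTiter-Glo added for 30 min at room temperature before luminescence reading. Line: DT40 Tdp1-/- complemented with hTDP1; camptothecin omitted.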
MCF10A rerep – DNA re-replication induction in MCF 10a cells | MCF 10A DNA re-replication, Hoechst nuclear intensity, 48 h | actives 2.9% (n = 350,000) | Potency, µM (series often up to 46.1 µM), hits mostly activators | AID 624296; also: nearly all actives have a fitted effect of over 50% in size
BCR signal inh – inhibitors of chronic active B-cell receptor signaling; ABC-DLBCL IkBa-CBG/CBR reporter, luminescence ratio, 4 h; actives 0.05% (n = 340,000); Potency, µM (top dose mostly 46.1 µM), usual class: inhibitors; active = well fitted inhibition curve with a large enough effect in the signal ratio, with a control signal flat, not every such curve was filed as active; inconclusive = small, poorly fitted or top-dose-only effect, or effect the other way, or a change in a side signal; the % refers to the signal ratio
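Concentration-response series (up to 46 uM) were applied to TMD8 dual-reporter cells for 4 h at 37C with doxycycline. Green/red ratio, after filter-overlap correction, defined %Activity; red signal alone was normalised to basal cells and zero luminescence.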
TDP1 cell CPT – DT40-hTDP1 cell growth loss with CPT | chicken DT40 Tdp1-/-;hTDP1 cells + 20 nM CPT, ATP luminescence, 48 h | Potency, µM (titrated, usually from 46.2 µM), actives largely listed as inhibitors | actives 12% (n = 420,000); also: nearly all actives have a fitted effect of over 55% in size
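Chicken DT40 Tdp1-/- cells complemented with human TDP1, 400 cells/well, exposed to compounds plus 20 nM camptothecin for at least 48 h at 37 C; viability read as ATP content by CellTiter-Glo luminescence.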
Of the large screens only hits and unclear results are named; the others gave an inactive call. Unless noted, calls follow the shape of the dose curve; as a rule, active = well fitted curve in the direction sought with a large enough effect; inconclusive = small, poorly fitted or top-dose-only effect, or another doubt; inactive = no such curve, though single readings can be large; an effect the other way counts as inactive or inconclusive.

CCOc1cc(OCC)cc(C(=O)N2CCC[C@H]2C(=O)N2CCC[C@H]2C(=O)N[C@@H](C)c2ccccc2)c1	DT40 TDP1 no CPT inconclusive, TDP1 cell CPT inconclusive (no result: SW480 rereplic, MCF10A rerep, BCR signal inh)
C[C@@H]1CN([C@H](C)CO)C(=O)c2cccc(NS(=O)(=O)c3cccs3)c2O[C@H]1CN(C)Cc1ccccc1	DT40 TDP1 no CPT 11.6µM, BCR signal inh inconclusive, TDP1 cell CPT 11.6µM
COc1ccc(CNS(=O)(=O)NCc2ccc(C)cc2)cc1	none
CCCOc1ccc(CNC(=O)c2oc3ccc4c(c3c2C)C(=O)CC(C)(CC)O4)cc1 (configuration not stated)	DT40 TDP1 no CPT 16µM, TDP1 cell CPT 16µM (no result: SW480 rereplic, IL1B secr inh, MCF10A rerep, BCR signal inh)
COc1cccc(/C=C/C(=O)Nc2ccc3nc(N4CCN(C)CC4)cc(C)c3c2)c1OC	DT40 TDP1 no CPT 5.2µM, TDP1 cell CPT 6.5µM (no result: SW480 rereplic, IL1B secr inh, MCF10A rerep, BCR signal inh)
CCCCOc1ccccc1NC(=O)CC1Sc2ccccc2NC1=O (configuration not stated)	DT40 TDP1 no CPT inconclusive, TDP1 cell CPT 21µM (no result: SW480 rereplic, IL1B secr inh, MCF10A rerep, BCR signal inh)
Cc1c(C(=O)NC(C)C)c(-c2ccccc2)nn1-c1ccccc1	none
Cc1cc(C)nc(NN=C(c2ccccc2)c2ccccc2)n1	SW480 rereplic 10µM, DT40 TDP1 no CPT 10µM, MCF10A rerep inconclusive, TDP1 cell CPT 16µM
COc1cc(/C=C/C(=O)NC(C)CCc2ccccc2)cc(OC)c1OC (configuration not stated)	DT40 TDP1 no CPT inconclusive, MCF10A rerep inconclusive, TDP1 cell CPT inconclusive
Cc1cccc2c1-c1sc(C(=O)NCCCN3CCN(c4ccccc4F)CC3)cc1CO2	DT40 TDP1 no CPT 6.51µM, TDP1 cell CPT inconclusive (no result: SW480 rereplic, IL1B secr inh, MCF10A rerep, BCR signal inh)
O=C(Cc1ccc(Cl)cc1)Nc1ncc([N+](=O)[O-])s1	MCF10A rerep inconclusive, BCR signal inh inconclusive
Cc1ccc(S(=O)(=O)Nc2ccccc2/C=N/c2nc3ccccc3n2C(C)C)cc1	DT40 TDP1 no CPT 21µM, MCF10A rerep 21µM, TDP1 cell CPT 18µM
O=C(COc1ccccc1)NNC(=S)NC(=O)c1ccccc1	DT40 TDP1 no CPT inconclusive, TDP1 cell CPT inconclusive
Cc1ccn(-c2ccc(NC(=O)c3cccs3)cc2)n1	DT40 TDP1 no CPT 12µM, MCF10A rerep inconclusive, BCR signal inh inconclusive, TDP1 cell CPT inconclusive
O=C(CNC(=O)C1CCCCC1)NC1=NCCS1	DT40 TDP1 no CPT inconclusive, TDP1 cell CPT 26µM
Cc1cc(OCC(=O)Nc2ccc(CN3CCOCC3)cc2)c2c(C)cc(=O)oc2c1	SW480 rereplic inconclusive, DT40 TDP1 no CPT 11.6µM, MCF10A rerep inconclusive, TDP1 cell CPT 18.4µM
COc1ccc(CCN2C(=O)C(Oc3ccccc3C)C2c2ccc3c(c2)OCO3)cc1OC (configuration not stated)	SW480 rereplic inconclusive, IL1B secr inh inconclusive, DT40 TDP1 no CPT 16µM, MCF10A rerep inconclusive, TDP1 cell CPT 13µM
CCOC(=O)c1ccc(N=Cc2cnc(N)nc2N)cc1	TDP1 cell CPT inconclusive (no result: BCR signal inh)
CCCNC(=O)c1ccccc1NC(=O)c1ccccc1N(C)S(C)(=O)=O	none
CCN(CC(=O)NCc1ccc(Cl)cc1)C(=O)CSc1cccc(C(F)(F)F)c1	DT40 TDP1 no CPT 18µM, BCR signal inh inconclusive, TDP1 cell CPT 18µM
CC1(C(=O)Nc2ccc3c(c2)OCO3)CCN1C(=O)c1ccccc1 (configuration not stated)	none (no result: SW480 rereplic, MCF10A rerep, BCR signal inh)
N=C1C(c2nc3ccccc3s2)=C(O)CN1c1ccccc1	DT40 TDP1 no CPT inconclusive
O=C(OCC(=O)c1ccc[nH]1)c1ccc(F)c(S(=O)(=O)N2CCOCC2)c1	BCR signal inh inconclusive
